Entries with a potency or affinity are not part of this list. Results filed as inconclusive are left out. Activity calls are given as the source filed them. Unless noted, the rule behind the calls is not given here.
Key:
[1] = RMG-1 ovarian cancer cell viability loss – cherry-pick, dose response (AID 687029;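 active = signal drop whose fitted half-maximal concentration is at most twice the top valid dose, in every test run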;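 note: cells exposed to compound for 96 hours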)
[2] = IOSE-T80 viability loss, PAX8-independent line – cell-based, cherry-pick, selectivity assay for PAX8 inhibitor project, dose response (AID 687032;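 active = fitted half-maximal concentration for viability loss no higher than twice the top valid dose, in every repeat run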;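 note: cells exposed to compound for 96 h before reading; 0% = neutral control wells and -100% = 2 µM mitoxantrone kill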)
[3] = CMV-driven luciferase expression suppression in HEK293 – cell-based, luminescence, dry powder, counter-screen for Pax8 inhibitor project, dose response (AID 743020;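 active = signal-lowering compounds whose fitted half-maximal concentration is at or below twice the top tested dose in every run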;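 note: HEK293 cells stably expressing the CMV luciferase reporter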)
[4] = general cell-killing toxicity readout – plate reader, dry powder samples, cytotoxicity control for PAX8 inhibitor project, dose response (AID 743021)
[5] = OVCAR-3 cell viability loss – plate reader, dry powder samples, PAX8 inhibitor project, dose response (AID 743044); conditions: max activity: at 35 µM, active compounds read low unless noted
[6] = toxicity toward immortalized ovarian surface epithelium – cell-based, plate reader, dry powder samples, cytotoxicity control for PAX8 inhibitor project, dose response (AID 743045);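 note: 0% = neutral control median and -100% = positive control median; more negative values mean more cell killing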
[7] = A2780 cell killing – plate reader, dry powder samples, cytotoxicity control, dose response (AID 743046);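 note: 0% = neutral control wells and -100% = cytotoxic reference compound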
[8] = OVCAR8 cell viability loss – plate reader, dry powder samples, PAX8 project, dose response (AID 743197)

Measured: max activity

COc1cccc(-c2ccc([C@H]3[C@@H](CO)N(C(=O)c4ccccn4)[C@H]3C#N)cc2)c1
inactive: [1] | [2] | [3] | [4] | [5] -40.2% | [6] | [7]

C[C@@H]1CCCCO[C@H](CN(C)Cc2ccc(Cl)c(Cl)c2)[C@@H](C)CN([C@@H](C)CO)C(=O)c2cc(NC(=O)Nc3ccc(F)cc3)ccc2O1
inactive: [1] | [2] | [3] | [4] | [6]

C[C@@H]1CCCCO[C@@H](CN(C)Cc2ccc(C(F)(F)F)cc2)[C@H](C)CN([C@H](C)CO)C(=O)c2cc(NS(=O)(=O)c3ccc(F)cc3)ccc2O1
inactive: [1] | [2] | [3] | [4] | [6]

O=C(C[C@H]1CC[C@H]2[C@@H](COC[C@@H](O)CN2Cc2ccc3c(c2)OCO3)O1)Nc1ccc(-c2ccccc2)cc1
inactive: [1] | [2] | [3] | [4] | [5] 60.4% [at 2.1 µM, active compounds read low] | [6] | [7] | [8]

C[C@H]1CCCCO[C@H](CN(C)C(=O)NC2CCCCC2)[C@@H](C)CN([C@@H](C)CO)C(=O)c2cc(NC(=O)Nc3ccc(C(F)(F)F)cc3)ccc2O1
inactive: [1] | [2] | [3] | [4] | [5] -30.4% | [6] | [7]

Cc1ccc(S(=O)(=O)N2CC[C@@H]3[C@H](CO)N(C)c4ccc(-c5ccc(C#N)cc5)cc4[C@@H]32)cc1
inactive: [1] | [2] | [3] | [4] | [5] 67.4% [at 2.1 µM, active compounds read low] | [6] | [7]

C[C@H]1CCCCO[C@H](CN(C)C(=O)Nc2ccc(C(F)(F)F)cc2)[C@@H](C)CN([C@@H](C)CO)C(=O)c2cc(NS(=O)(=O)c3ccccc3)ccc2O1
inactive: [1] | [2] | [3] | [4] | [5] -16.1% [at 8 µM, active compounds read low] | [6] | [7]

CN(C[C@H]1N[C@@H](CO)[C@@H]1c1ccc(-c2cccc(F)c2)cc1)S(C)(=O)=O
inactive: [1] | [2] | [3] | [4] | [5] 23.7% [at 8 µM, active compounds read low] | [6] | [7]

Cc1cccc(S(=O)(=O)N2CC[C@@H]3[C@H]2c2cc(C4=CCCCC4)ccc2N[C@@H]3CO)c1
inactive: [1] | [2] | [3] | [4] | [5] 9.72% [at 4.2 µM, active compounds read low] | [6]

O=C(C[C@@H]1CC[C@@H]2[C@H](COC[C@H](O)CN2Cc2ccc3c(c2)OCO3)O1)Nc1ccc(-c2ccccc2)cc1
inactive: [1] | [2] | [3] | [4] | [5] 25.3% [at 0.5 µM, active compounds read low] | [6] | [7] | [8]

C[C@@H]1CN([C@@H](C)CO)C(=O)c2cc(NC(=O)Nc3ccc(C(F)(F)F)cc3)ccc2O[C@@H](C)CCCCO[C@@H]1CN(C)Cc1ccncc1
inactive: [1] | [2] | [3] | [4] | [5] 59.3% [at 2.1 µM, active compounds read low] | [6] | [7] | [8]

COc1ccc(CN(C)C[C@H]2OCCCC[C@H](C)Oc3ccc(NC(=O)Nc4ccc(C(F)(F)F)cc4)cc3C(=O)N([C@@H](C)CO)C[C@@H]2C)cc1
inactive: [1] | [2] | [3] | [4] | [5] -11.3% | [6] | [7]

C[C@@H]1CN([C@H](C)CO)C(=O)c2cc(NS(=O)(=O)c3ccccc3)ccc2O[C@@H](C)CCCCO[C@@H]1CN(C)Cc1ccc(Cl)c(Cl)c1
inactive: [1] | [2] | [3] | [4] | [5] -20% [at 9 µM, active compounds read low] | [6] | [7]

C[C@@H]1CCCCO[C@H](CN(C)S(=O)(=O)c2cccs2)[C@@H](C)CN([C@@H](C)CO)C(=O)c2cc(NC(=O)Nc3ccc(C(F)(F)F)cc3)ccc2O1
inactive: [1] | [2] | [3] | [4] | [5] -21.9% | [6] | [7] | [8]

COc1ccc(NC(=O)N2CCCCN3[C@H](CO)[C@H](c4ccc(C#Cc5ccccc5)cc4)[C@H]3C2)cc1
inactive: [1] | [2] | [3] | [4] | [5] -17.7% | [6] | [7] | [8]

C[C@@H]1CCCCO[C@@H](CN(C)Cc2ccc(C(F)(F)F)cc2)[C@H](C)CN([C@H](C)CO)C(=O)c2cc(NS(=O)(=O)c3ccccc3)ccc2O1
inactive: [1] | [2] | [3] | [4] | [5] -29.5% | [6] | [7]

C[C@@H]1CN([C@@H](C)CO)C(=O)c2cc(NC(=O)Cc3ccccc3)ccc2O[C@@H](C)CCCCO[C@@H]1CN(C)Cc1ccc(C(F)(F)F)cc1
inactive: [1] | [2] | [3] | [4] | [5] -8.58% | [6] | [7]

C[C@@H]1CCCCO[C@@H](CN(C)Cc2ccc(C(F)(F)F)cc2)[C@H](C)CN([C@@H](C)CO)C(=O)c2cc(NS(=O)(=O)c3ccc(F)cc3)ccc2O1
inactive: [1] | [2] | [3] | [4] | [5] -6.08% | [6] | [7]

Cc1ccccc1-c1ccc([C@@H]2[C@@H](CO)N3CCCCN(C(=O)NC4CCCC4)C[C@H]23)cc1
inactive: [1] | [2] | [3] | [4] | [5] -4.19% [at 16 µM, active compounds read low] | [6] | [7] | [8]

C[C@H]1CN([C@@H](C)CO)C(=O)c2c(c3ccccc3n2C)-c2ccccc2CO[C@@H]1CN(C)Cc1cccc(C(F)(F)F)c1
inactive: [1] | [2] | [3] | [4] | [5] 14.4% [at 0.26 µM, active compounds read low] | [6] | [7]

C[C@@H]1CCCCO[C@@H](CN(C)Cc2ccc(Cl)c(Cl)c2)[C@H](C)CN([C@H](C)CO)C(=O)c2cc(NS(=O)(=O)c3ccc(Cl)cc3)ccc2O1
inactive: [1] | [2] | [3] | [4] | [5] -24.1% | [6] | [7]

C[C@@H]1CCCCO[C@@H](CN(C)Cc2ccc(C(F)(F)F)cc2)[C@H](C)CN([C@H](C)CO)C(=O)c2cc(NC(=O)c3ccccc3)ccc2O1
inactive: [1] | [2] | [3] | [4] | [5] -25.3% | [6] | [8]

C[C@@H]1CN([C@@H](C)CO)C(=O)Cc2cc(NC(=O)C3CCCCC3)ccc2O[C@H]1CN(C)Cc1ccc(Cl)c(Cl)c1
inactive: [1] | [2] | [3] | [4] | [5] -14.6% [at 8 µM, active compounds read low] | [6] | [7] | [8]

N#C[C@@H]1[C@@H](c2ccc(-c3cccc(F)c3)cc2)[C@H](CO)N1C(=O)NC1CCCC1
inactive: [1] | [2] | [3] | [4] | [5] 15.7% [at 0.26 µM, active compounds read low] | [7] | [8]

C[C@@H]1CN([C@@H](C)CO)C(=O)Cc2cc(NS(=O)(=O)c3ccc(Cl)cc3)ccc2O[C@H]1CN(C)Cc1ccc(Cl)c(Cl)c1
inactive: [1] | [2] | [3] | [4] | [5] 11% [at 16 µM, active compounds read low] | [6] | [7] | [8]

Cc1cccc(S(=O)(=O)N2CC[C@@H]3[C@H](CO)N(C)c4ccc(C#Cc5ccc(F)cc5)cc4[C@@H]32)c1
inactive: [1] | [2] | [3] | [4] | [5] -16.3% [at 30 µM, active compounds read low] | [6] | [7]

C[C@@H]1CN([C@H](C)CO)C(=O)c2cc(NC(=O)Nc3ccc(F)cc3)ccc2O[C@@H](C)CCCCO[C@H]1CN(C)C(=O)C1CCCCC1
inactive: [1] | [2] | [3] | [4] | [5] 11.9% [at 16 µM, active compounds read low] | [6] | [8]

C[C@H](CO)N1C[C@H](C)[C@@H](CN(C)Cc2ccc(Cl)c(Cl)c2)Oc2ccc(NC(=O)Nc3ccc(C(F)(F)F)cc3)cc2CC1=O
inactive: [1] | [2] | [3] | [4] | [5] 17.7% [at 0.5 µM, active compounds read low] | [6] | [7] | [8]

C[C@@H]1CCCCO[C@@H](CN(C)C(=O)Nc2ccc(F)cc2)[C@H](C)CN([C@H](C)CO)C(=O)c2cc(NS(=O)(=O)c3ccc(Cl)cc3)ccc2O1
inactive: [1] | [2] | [3] | [4] | [5] 17.7% | [6] | [7]

C[C@H]1CCCCO[C@H](CN(C)C(=O)Nc2cccc3ccccc23)[C@@H](C)CN([C@@H](C)CO)C(=O)c2cc(NS(=O)(=O)c3ccc(F)cc3)ccc2O1
inactive: [1] | [2] | [3] | [4] | [5] 28.1% [at 0.5 µM, active compounds read low] | [6] | [7]

C[C@@H]1CN([C@@H](C)CO)C(=O)Cc2cc(NS(=O)(=O)c3ccc(F)cc3)ccc2O[C@H]1CN(C)Cc1ccc(Cl)c(Cl)c1
inactive: [1] | [2] | [3] | [4] | [6]

C[C@@H]1CN([C@@H](C)CO)C(=O)c2cc(NC(=O)Cc3ccccc3)ccc2O[C@@H](C)CCCCO[C@H]1CN(C)Cc1ccc(C(F)(F)F)cc1
inactive: [1] | [2] | [3] | [4] | [5] -16.1% | [6] | [7]

C[C@H](CO)N1C[C@H](C)[C@H](CN(C)S(=O)(=O)c2ccc(F)cc2)OCCCC[C@H](C)Oc2ccc(NS(=O)(=O)c3ccc(Cl)cc3)cc2C1=O
inactive: [1] | [2] | [3] | [4] | [5] -16.9% [at 4.2 µM, active compounds read low] | [6] | [8]

C[C@H](CO)N1C[C@H](C)[C@H](CN(C)Cc2ccc(Cl)c(Cl)c2)OCCCC[C@H](C)Oc2ccc(NC(=O)Nc3ccc(C(F)(F)F)cc3)cc2C1=O
inactive: [1] | [2] | [3] | [4] | [5] 27.7% [at 2.1 µM, active compounds read low] | [6] | [7]

O=C(C[C@H]1CC[C@@H]2[C@H](COC[C@H](O)CN2S(=O)(=O)c2cccc(F)c2)O1)Nc1ccc(-c2ccccc2)cc1
inactive: [1] | [2] | [3] | [4] | [5] 27.1% [at 0.5 µM, active compounds read low] | [6] | [7]

Source: PubChem BioAssay
